This is an account of results in PubChem BioAssay (NCATS).

Inconclusive results are not listed. Calls of active or inactive are those of the source. Unless noted, the call rests on the fitted dose curve; in most records, active means well fitted curve in the direction sought with a large enough effect; inconclusive means small, poorly fitted or top-dose-only effect, or another doubt; inactive means no such curve, though single readings can be large; an effect the other way counts as inactive or inconclusive.

Experiment [1] can be described thus: NCATS anti-infectives library activity on HEK293 viability as a counter-qHTS vs the C. elegans viability qHTS (AID 1745854).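 Further: HEK293 cells exposed to compounds for 24 hr before the viability read; on the % scale 0 is the no-effect control and ±100 the full control effect.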 In short, it runs like this:
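Compounds were acoustically plated (several concentrations, 1:5, final up to 41.7 uM), then 1500 HEK293 cells added per well and incubated 24 hr at 37C, 5% CO2. CellTiter-Glo was added and luminescence read after 10 min.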
A general note: Quantitative high-throughput screening tests each substance at several concentrations.

Experiment [2] can be described thus: NCATS anti-infectives library activity on the primary C. elegans qHTS viability assay (AID 1745855; calls by dose curve; further: potency means the concentration at half of the fitted maximal effect). The following applies: C. elegans worm area imaging, day 7. Summed up:
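Viability read-out is GFP fluorescence of PE254-GFP-FLuc C. elegans, measured by laser cytometry (488 nm) at day 0, 3 and 7. Ten L1 worms per well were incubated 7 days at 21 °C with compounds and bacterial capsules in S medium.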

For experiment [3], the target named is Glutathione peroxidase 1 (Homo sapiens) (UniProt P07203). The experiment can be described thus: Primary qHTS Assay for Inhibitors of Recombinant Selenoprotein Glutathione Peroxidase 1 (GPX1) (AID 1845191). Further: nearly all actives have a fitted effect of over 65% in size. In short, it runs like this: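 GR-coupled assay: compounds preincubated 30 min at room temperature with GPX1, then reaction started with CHP; final 10 nM GPX1, 1 mM GSH, 0.5 mM CHP, 0.5 mM NADPH, 100 nM GR, 0.01% BSA, pH 7.5 Tris buffer. NADPH fluorescence (340/450 nm) read at 0 and 15 min.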

Experiment [4] can be described thus: Quantitative High-Throughput drug screen in 47 multiple myeloma cell lines against the NCATS MIPE library collection: FR4_PLB cell viability assay (AID 1918924; further: nearly all actives have a fitted effect of over 35% in size; further: potency means the concentration at half of the fitted maximal effect). In short, it runs like this:
(§1)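 Myeloma cell lines, 500 cells per well, exposed to MIPE 4.0 library compounds for 48 h at 37C, 5% CO2. Viability from ATP by CellTiter-Glo luminescence; normalised to DMSO (100%) and media-only (0%) wells.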

Experiment [5] can be described thus: Quantitative High-Throughput drug screen in 47 multiple myeloma cell lines against the NCATS MIPE library collection: Delta47_JCRB cell viability assay (AID 1918925; further: potency means the concentration at half of the fitted maximal effect; nearly all actives have a fitted effect of over 45% in size). In short, it runs like this:
(§2)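 qHTS of the MIPE 4.0 collection: 500 myeloma cells/well, 48 h drug exposure at 37C in 5% CO2, then CellTiter-Glo for 5 min at room temperature before luminescence reading.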

Experiment [6] is described as follows: Quantitative High-Throughput drug screen in 47 multiple myeloma cell lines against the NCATS MIPE library collection: AMO1_DSMZ cell viability assay (AID 1918927; further: nearly all actives have a fitted effect of over 30% in size; further: potency means the concentration at half of the fitted maximal effect). In short, it runs like this:
as §2

Experiment [7] in a line: Quantitative High-Throughput drug screen in 47 multiple myeloma cell lines against the NCATS MIPE library collection: ARP1_JJKsccF8 cell viability assay (AID 1918928; further: nearly all actives have a fitted effect of over 40% in size; further: potency means the concentration at half of the fitted maximal effect). Summed up:
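Myeloma cells at 500 per well in 1536-well format treated with MIPE 4.0 library by pin transfer for 48 h at 37C, 5% CO2. Viability from ATP luminescence (CellTiter-Glo), normalized to DMSO (100%) and media-only (0%) wells.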

A short description of experiment [8]: Quantitative High-Throughput drug screen in 47 multiple myeloma cell lines against the NCATS MIPE library collection: ARD_JJKsccE7 cell viability assay (AID 1918929; further: potency means the concentration at half of the fitted maximal effect). Summed up: as §2
Experiment [9] in a line: Quantitative High-Throughput drug screen in 47 multiple myeloma cell lines against the NCATS MIPE library collection: Karpas620_DSMZ cell viability assay (AID 1918959). Further: nearly all actives have a fitted effect of over 30% in size. Further: potency means the concentration at half of the fitted maximal effect. In short, it runs like this: as §1
The target of experiment [10] is Metallo-beta-lactamase type 2 (Klebsiella pneumoniae) (UniProt C7C422). The experiment can be described thus: qHTS to identify inhibitors of the New Delhi Metallo-beta-lactamase (NDM): assay validation screen against the NCATS LOPAC Collection (AID 1794843).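 Further: nitrocefin turnover by NDM-1 measured as 485 nm absorbance at plateau; on the % scale 0 is the no-effect control and ±100 the full control effect.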 In short, it runs like this:
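NDM-1 at 2 nM final in 50 mM HEPES pH 7.0, 1 uM ZnSO4, 0.01% Tween20, preincubated with LOPAC compounds pinned in DMSO; 50 uM nitrocefin (stock) added. Hydrolysis read as absorbance at 485 nm in the plateau phase.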

The target of experiment [11] is Phospholipid hydroperoxide glutathione peroxidase GPX4 (Homo sapiens) (UniProt P36969). The experiment in a line: Primary qHTS Assay for Inhibitors of Recombinant Selenoprotein Glutathione Peroxidase 4 (GPX4) (AID 1845192). Further: nearly all actives have a fitted effect of over 65% in size. On activity change, negative = inhibition: on the % scale 0 is the no-effect control and ±100 the full control effect. Summed up:
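GR-coupled assay: recombinant GPX4 preincubated 30 min with compound at room temperature; final 200 nM GPX4, 1 mM GSH, 0.5 mM cumene hydroperoxide, 0.5 mM NADPH, 100 nM GR, 0.01% BSA, pH 7.5 Tris. NADPH fluorescence (340/450 nm) read at 0 and 15 min.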

Experiment [12] has as its target Catechol O-methyltransferase (Homo sapiens) (UniProt P21964). The experiment can be described thus: Confirmatory Screen for Target Class Profiling of Small Molecule Inhibitors of Methyltransferases (AID 1745852; calls by dose curve; further: potency means the concentration at half of the fitted maximal effect; on activity change, negative = inhibition: on the % scale 0 is the no-effect control and ±100 the full control effect). Conditions: MTase-Glo luminescence, SAH detection, recombinant enzyme; measured here: COMT max response; stronger effect = lower value.
The target in experiment [13] is Guanidinoacetate N-methyltransferase (Homo sapiens) (UniProt Q14353). The experiment is described as above. Conditions: MTase-Glo luminescence, SAH detection, recombinant enzyme; activity change, negative = inhibition: at 57.3 µM (top of the series).
Experiment [14] addresses Nicotinamide N-methyltransferase (Homo sapiens) (UniProt P40261). Described as above. Conditions: MTase-Glo luminescence, SAH detection, recombinant enzyme; measured here: NNMT max response; stronger effect = lower value.
Experiment [15] concerns the target Phenylethanolamine N-methyltransferase (Homo sapiens) (UniProt P11086). The description is as above. Conditions: MTase-Glo luminescence, SAH detection, recombinant enzyme; measured here: PNMT max response; stronger effect = lower value.
For experiment [16], the target named is Luciferin 4-monooxygenase (Photinus pyralis) (UniProt P08659). The experiment can be described thus: Primary firefly luciferase (FLuc) qHTS assay for identification of artifact compounds. (AID 1845220).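 Further: plate controls were DMSO vehicle for no effect and no enzyme for full effect; nearly all actives have a fitted effect of over 60% in size.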 Conditions: outcome: dose series up to 54.1 µM unless noted. In short, it runs like this:
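Enzymatic FLuc inhibition assay: compounds pre-exposed to luciferin/ATP (10 uM each) for 15 min, then purified P. pyralis enzyme at 10 nM added. Read-out: luminescence at 5 min.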

Experiment [17] concerns Nanoluciferase (engineered Oplophorus gracilirostris luciferase). The experiment in a line: Primary Nanoluciferase (NLuc) qHTS assay for identification of artifact compounds. (AID 1845222).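 Further: NLuc secreted into diluted conditioned medium of S16 cells; 0% = DMSO and -100% = no enzyme.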 Summed up:
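S16 cell supernatant NLuc, 1:55; cpds qHTS; 15 min RT dark; Nano-Glo substrate 1:100, 5 min; luminescence; Hill fit of % inhibition.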

Experiment [18] is described as follows: Primary redox qHTS assay for identification of artifact compounds. (AID 1845223). In short, it runs like this: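 Amplex Red (25 uM) and HRP (250 mU/mL) in HBSS, with compounds for 15 min, then 250 uM DTT for 30 min, room temperature, dark. Fluorescence 525/598 nm read; normalized to DMSO and 10 uM DA3003; Hill fit.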
Experiment [19] is described as follows: Quantitative High-Throughput drug screen in 47 multiple myeloma cell lines against the NCATS MIPE library collection: EJM_DSMZ cell viability assay (AID 1918926; further: nearly all actives have a fitted effect of over 30% in size; further: potency means the concentration at half of the fitted maximal effect). In short, it runs like this: as §2

Metallo-beta-lactamase type 2 (Klebsiella pneumoniae), sequence (C7C422 whole entry, looked up): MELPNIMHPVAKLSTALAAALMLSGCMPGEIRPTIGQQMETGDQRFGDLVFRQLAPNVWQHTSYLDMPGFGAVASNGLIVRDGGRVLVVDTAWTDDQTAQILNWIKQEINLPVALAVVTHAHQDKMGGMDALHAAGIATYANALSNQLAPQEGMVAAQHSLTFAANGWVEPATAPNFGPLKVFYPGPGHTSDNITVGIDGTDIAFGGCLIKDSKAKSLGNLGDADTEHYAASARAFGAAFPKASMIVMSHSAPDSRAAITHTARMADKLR
Glutathione peroxidase 1 (Homo sapiens), sequence (P07203 whole entry, looked up): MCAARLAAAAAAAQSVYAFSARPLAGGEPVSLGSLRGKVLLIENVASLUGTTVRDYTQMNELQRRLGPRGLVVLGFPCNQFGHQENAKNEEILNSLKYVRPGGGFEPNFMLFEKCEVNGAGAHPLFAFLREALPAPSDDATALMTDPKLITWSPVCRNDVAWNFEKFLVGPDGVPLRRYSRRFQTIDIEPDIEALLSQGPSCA
Phenylethanolamine N-methyltransferase (Homo sapiens), sequence (P11086 whole entry, looked up): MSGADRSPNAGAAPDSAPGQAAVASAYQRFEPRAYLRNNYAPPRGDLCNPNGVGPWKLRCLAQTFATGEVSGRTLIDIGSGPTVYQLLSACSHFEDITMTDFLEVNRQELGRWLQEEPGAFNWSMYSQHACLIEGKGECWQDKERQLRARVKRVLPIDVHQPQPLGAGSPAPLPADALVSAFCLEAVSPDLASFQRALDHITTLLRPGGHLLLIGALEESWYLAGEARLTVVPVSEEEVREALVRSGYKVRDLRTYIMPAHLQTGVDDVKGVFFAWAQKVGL
Catechol O-methyltransferase (Homo sapiens), sequence (P21964 whole entry, looked up): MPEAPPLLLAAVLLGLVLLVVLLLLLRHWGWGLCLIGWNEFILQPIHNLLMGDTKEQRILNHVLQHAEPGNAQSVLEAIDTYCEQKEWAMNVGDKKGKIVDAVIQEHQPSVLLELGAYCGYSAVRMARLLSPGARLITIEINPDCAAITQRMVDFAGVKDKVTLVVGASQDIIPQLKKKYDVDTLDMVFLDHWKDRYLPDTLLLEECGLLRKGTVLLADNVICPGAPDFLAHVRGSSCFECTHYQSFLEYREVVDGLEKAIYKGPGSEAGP
Nicotinamide N-methyltransferase (Homo sapiens), sequence (P40261 whole entry, looked up): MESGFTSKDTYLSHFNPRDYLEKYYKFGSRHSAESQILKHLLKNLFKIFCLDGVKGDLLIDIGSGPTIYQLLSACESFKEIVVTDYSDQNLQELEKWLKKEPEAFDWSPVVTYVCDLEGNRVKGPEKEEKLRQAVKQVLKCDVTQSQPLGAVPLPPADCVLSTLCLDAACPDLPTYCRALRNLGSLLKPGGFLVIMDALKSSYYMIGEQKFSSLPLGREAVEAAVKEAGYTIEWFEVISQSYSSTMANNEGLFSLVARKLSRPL
Phospholipid hydroperoxide glutathione peroxidase GPX4 (Homo sapiens), sequence (P36969 whole entry, looked up): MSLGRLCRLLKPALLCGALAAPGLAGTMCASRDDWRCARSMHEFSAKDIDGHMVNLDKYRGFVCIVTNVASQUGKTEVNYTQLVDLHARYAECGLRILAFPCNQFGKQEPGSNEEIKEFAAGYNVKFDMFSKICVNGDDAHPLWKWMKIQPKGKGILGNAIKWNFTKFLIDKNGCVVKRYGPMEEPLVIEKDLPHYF

As to `CCCCCC[C@H]1C(=O)O[C@H](C)[C@H](NC(=O)c2cccc(NC=O)c2O)C(=O)O[C@@H](C)[C@@H]1OC(=O)CC(C)C`, the Potency result in experiment [1] and in experiment [3] was “inactive” throughout. Further, the Potency in experiment [2] was 7.27 µM (active); in experiment [4], 66.2 nM (active); in [5], 52.6 nM (active); in experiment [6] it was 235 nM (active); in experiment [7], 41.8 nM (active); in experiment [8], 372 nM (active). Moreover, the Potency in experiment [9] was 935 nM (active).
As for `CC(C)Oc1cccnc1N(C)C1CCN(Cc2ccccc2)CC1`, the outcome in experiment [10] was “inactive”. In addition, the Potency result in experiment [3] and in experiment [11] was “inactive” each time.
Turning to `Cc1[nH]nc2ccc(-c3cncc(OC[C@@H](N)Cc4c[nH]c5ccccc45)c3)cc12`, the activity in experiment [12] is -31.1%; in [14], -70.5%; in [15], -56.5%. For the same compound, the Potency is 30.4 µM (active) in experiment [13], 209 nM (active) in experiment [5], 935 nM (active) in experiment [19] and 3320 nM (active) in experiment [7]. Moreover, the Potency entry in [3], in experiment [11], in experiment [6], in experiment [8] and in experiment [9] was “inactive” throughout. The outcome in experiment [16], in [17] and in experiment [18] was “inactive” each time.
For the compound `CNCCc1ccc(O)c(O)c1`, the activity in experiment [12] was 109%; in experiment [14] it was -0.877%; in experiment [15], 1.2%. For the same compound, in [13], the activity change, negative = inhibition is 3.55%. Further, in experiment [10], the outcome is “inactive”. For the same compound, the Potency entry in experiment [3] and in [11] was “inactive” throughout.
As to `NC(=NCCC[C@H](N)C(=O)O)N[N+](=O)[O-]`, the outcome in experiment [10] was “inactive”. The Potency entry in [3] and in [11] was “inactive” in each case.
Take `NCCc1c[nH]c2ccccc12`: the activity was -4.15% in experiment [12], -8.81% in experiment [14] and -14.8% in [15]. In experiment [13], the activity change, negative = inhibition stood at 2.74%. Besides, in experiment [10], the outcome was “inactive”. Besides, the Potency entry in experiment [3] and in experiment [11] was “inactive” in each case.
Turning to `CCNC(=O)C[C@@H]1N=C(c2ccc(Cl)cc2)c2cc(OC)ccc2-n2c(C)nnc21`, the Potency result in experiment [1], in experiment [3] and in experiment [11] was “inactive” throughout. Besides, the outcome in experiment [16] and in experiment [18] was “inactive” each time. Moreover, the Potency in [5] was 418 nM (active); in experiment [19] it was 1050 nM (active); in experiment [6] it was 372 nM (active); in experiment [7] it was 372 nM (active); in experiment [8], 264 nM (active); in experiment [9] it was 1050 nM (active).
`CN[C@@H]1C[C@@H](c2ccc(Cl)c(Cl)c2)c2ccccc21`: the outcome in experiment [10] is “inactive”. Moreover, the Potency entry in [3] and in [11] was “inactive” each time.
Turning to `Cc1nccc2c1[nH]c1ccccc12`, the outcome in experiment [10] is “inactive”. For the same compound, in experiment [3], the Potency result is “inactive”.
`CCCN(CCC)[C@@H]1CCc2ccc(O)cc2C1`: the activity in experiment [12] was 3.68%; in [14] it was -6.47%; in experiment [15], 6.74%. Also, the activity change, negative = inhibition in experiment [13] was found to be 1.97%. Moreover, in experiment [10], the outcome is “inactive”. In addition, the Potency entry in experiment [3] and in experiment [11] was “inactive” throughout.
With `C#CCOC(=O)C1=CCCN(C)C1`, in experiment [10], the outcome is “inactive”. In addition, the Potency result in experiment [3] and in [11] was “inactive” throughout.
`O=C(Oc1ccc([N+](=O)[O-])cc1)N1CCC(C(O)(c2ccc3c(c2)OCO3)c2ccc3c(c2)OCO3)CC1`: the Potency entry in experiment [1], in experiment [3], in experiment [11], in [4], in [19] and in experiment [7] was “inactive” in each case. The outcome in experiment [16], in experiment [17] and in experiment [18] was “inactive” throughout.
With `C[C@]12CCC3C(CC[C@H]4C[C@H](O)CC[C@]34C)C1CC[C@@H]2C(=O)CO` (some centres not stated), the outcome in [10] is “inactive”. The Potency entry in experiment [3] and in [11] was “inactive” each time.
